Laboratory results from PubChem BioAssay (Tox21).
Results filed as inconclusive are left out. Active and inactive are the calls of the source. Unless noted, the call rests on the fitted dose curve; in most records, active means well fitted curve in the direction sought with a large enough effect in the repeat runs; inconclusive means weak or mixed curves; inactive means no such curve, though single readings can be large; an effect the other way counts as inactive or inconclusive.

Columns and labels:
[1] = qHTS assay to identify small molecule antagonists of the estrogen related receptor (ERR) signaling pathway from Tox21 library - cell viability counter screen (AID 1224834); further: nearly all actives have a fitted effect of over 30% in size
Summary of the method: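 Multiplexed viability counter screen in ERR cells: 17.5 h compound exposure at 37 C, CellTiter-Fluor added, 30 min at 37 C/5% CO2, fluorescence read.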

[2] = molecular target: Luciferin 4-monooxygenase (Photinus pyralis) (UniProt P08659); assay: qHTS assay to identify small molecule inhibitors of firefly luciferase (AID 1224835); further: nearly all actives have a fitted effect of over 25% in size
Summary of the method: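 Inhibition of purified Photinus luciferase is measured by luminescence. Substrate levels (D-luciferin, ATP) sit at their KM values. Each compound is tested in a concentration series.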

[3] = qHTS assay to identify small molecule agonists of the constitutive androstane receptor (CAR) signaling pathway - cell viability counter screen (AID 1224836); further: nearly all actives have a fitted effect of over 45% in size
Summary of the method: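 HepG2 cells stably carrying hCAR and a CYP2B6-2.2kb reporter were plated 4 h, then given compounds at 15 concentrations plus PK11195 (final 0.75 uM). After 23 h at 37 C, viability was read by CellTiter-Fluor fluorescence.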

[4] = qHTS assay to identify small molecule antagonists of the constitutive androstane receptor (CAR) signaling pathway - cell viability counter screen (AID 1224837); further: nearly all actives have a fitted effect of over 45% in size
Summary of the method: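 Read-out: CellTiter-Fluor fluorescence after 23 hr at 37 C/5% CO2. Cells: HepG2 double-stable for hCAR and CYP2B6-2.2kb. Compounds tested at 15 concentrations in the presence of CITCO, final concentration 50 nM.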

[5] = molecular target: Nuclear receptor subfamily 1 group I member 3 (Homo sapiens) (UniProt Q14994); assay: qHTS assay to identify small molecule antagonists of the constitutive androstane receptor (CAR) signaling pathway (AID 1224838); further: nearly all actives have a fitted effect of over 40% in size
Summary of the method: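 Read-out: ONE-Glo luciferase luminescence after 30 min at room temperature. HepG2-CYP2B6-hCAR double-stable cells, compounds in 15-point titration plus 50 nM CITCO final, 24 h at 37 C/5% CO2.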

[6] = qHTS assay to identify small molecule antagonists of the estrogen related receptor signaling pathway with the pleiotropic PPARgamma coactivator (PGC) from Tox21 10K library - cell viability counter screen (AID 1224840; active means well fitted cell-killing curve with a large enough effect in the repeat runs, not every such curve was filed as active; further: nearly all actives have a fitted effect of over 40% in size)
Summary of the method: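 Fluorescence read-out of CellTiter-Fluor viability reagent, added after cells had been exposed to compound in DMSO for 17.5 h at 37 C; 30 min development at 37 C/5% CO2. Cells: PGC/ERR line, 2,000/well.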

[7] = qHTS assay to identify small molecule antagonists of the estrogen related receptor signaling pathway with the pleiotropic PPARgamma coactivator (PGC) from Tox21 10K library (AID 1224841; call rule not given here; further: actives are mostly falling curves and most rising ones were filed inactive; nearly all actives have a fitted effect of over 50% in size)
Summary of the method: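 Luminescence read-out (One-Glo luciferase reagent, 30 min at room temperature) from PGC/ERR cells exposed to DMSO-dissolved test compounds for 18 h at 37 C; cells, 2,000 per well, had been preincubated 6 h before compound transfer.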

[8] = qHTS assay to identify small molecule agonists of the estrogen related receptor signaling pathway with the pleiotropic PPARgamma coactivator (PGC) from Tox21 10K library (AID 1224842); further: nearly all actives have a fitted effect of over 15% in size
Summary of the method: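 Luminescence from One-Glo (30 min, room temperature) measured after PGC/ERR cells had 18 h at 37 C with pinned compound (23 nL in DMSO). Cells had been seeded at 2,000 per well and pre-incubated 6 h.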

[9] = molecular target: Thyrotropin receptor (Homo sapiens) (UniProt P16473); assay: qHTS assay to identify small molecule agonists of the thyroid stimulating hormone receptor (TSHR) signaling pathway (AID 1224843; calls by dose curve; further: nearly all actives have a fitted effect of over 45% in size)
Summary of the method: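 A cell-based cAMP HTRF format was run in TSHR-transfected HEK293 cells, 800 per well. Treatment: 30 min, room temperature. Detection: 1 h with labelled cAMP and anti-cAMP cryptate. Concentration-response over 15 points, three replicates.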

[10] = qHTS assay to identify small molecule agonists of the hypoxia (HIF-1) signaling pathway - cell viability counter screen (AID 1224844; calls by dose curve; further: nearly all actives have a fitted effect of over 50% in size)
Summary of the method: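 CellTiter-Glo luminescence read-out, 30 min RT, taken in the same wells as the beta-lactamase HRE reporter assay; HRE-bla ME-180 cells, 0.5% dialyzed FBS, 17 hr compound treatment at 37C, 5% CO2.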

[11] = qHTS assay to identify small molecule agonists of H2AX (AID 1224845; active means well fitted activation curve with a large enough effect in the signal ratio in the repeat runs, not every such curve was filed as active; the % refers to the signal ratio)
Summary of the method: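 Phospho-H2AX Ser139 measured by HTRF (ex 320 nm; em 665 and 620 nm) after 24 hr antibody incubation. Compounds, 15 concentrations, 0.76% DMSO, were applied to CHO-K1 cells for 3hr at 37C before lysis.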

[12] = qHTS assay to identify small molecule agonists of the hypoxia (HIF-1) signaling pathway (AID 1224846; active means well fitted activation curve with a large enough effect in the signal ratio in the repeat runs, not every such curve was filed as active; the % refers to the signal ratio)
Summary of the method: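 Beta-lactamase FRET read-out (CCF4-AM substrate) from ME-180 cells carrying an HRE-driven bla reporter, after 17 hrs compound exposure at 37C/5% CO2. Cells were seeded at 2,000 per well in 0.5% dialyzed FBS medium and preincubated 5 hrs.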

[13] = qHTS assay to identify small molecule agonists of H2AX - cell viability counter screen (AID 1224847; calls by dose curve; further: top concentration of the series differs between compounds; nearly all actives have a fitted effect of over 30% in size)
Summary of the method: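 Wild-type CHO-K1 cells (10% FBS medium) were plated overnight at 37C, exposed to compounds at 15 concentrations for 3 hr at 37C (0.76% DMSO final), and viability was read as CellTiter-Glo luminescence after 30 min at room temperature.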

[14] = qHTS assay to identify small molecule antagonists of the estrogen related receptor (ERR) signaling pathway from Tox21 library (AID 1224848); further: nearly all actives have a fitted effect of over 50% in size
Summary of the method: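 ERR cell line, 2,000 cells/well. 6 h settle, then compound (DMSO) added; 18 h at 37 C; ONE-Glo luminescence after 30 min RT.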

[15] = qHTS RealTime-Glo MT Cell Viability Assay in HepG2 cells - 24 hour (AID 1224867); further: nearly all actives have a fitted effect of over 50% in size
Summary of the method: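 Compound treatment began 5 h after plating HepG2 cells (600/well) with NanoLuc luciferase and prosubstrate. Plates stayed at 37 C for 40 h; luminescence was captured at six time points, 0 h through 40 h.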

[16] = qHTS RealTime-Glo MT Cell Viability Assay in HEK293 cells - 32 hour (AID 1224868)
Summary of the method: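 Quantitative high-throughput screen of the Tox21 10K library in HEK293: cells and RealTime-Glo reagents plated together, compound added at 5 h, luminescence monitored through 40 h at 37 C.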

[17] = A CellTox Green Cytotoxicity Assay to monitor cytotoxicity in HEK293 cells - 0 hour (AID 1224869); further: nearly all actives have a fitted effect of over 50% in size
Summary of the method: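 Read-out: fluorescence of a cell-impermeant cyanine dye staining DNA of dead cells, proportional to cytotoxicity. HEK293, 600 cells/well with reagent, compound (23 nL DMSO) added after 5 h; reads at 0, 8, 16, 24, 32, 40 h.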

[18] = qHTS RealTime-Glo MT Cell Viability Assay in HepG2 cells - 40 hour (AID 1224870); further: nearly all actives have a fitted effect of over 50% in size
Summary of the method: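 Real-time viability: cells seeded at 600 per well together with NanoLuc and cell-permeant prosubstrate, compounds added after 5 h incubation. Luminescence tracked at 0, 8, 16, 24, 32 and 40 h of exposure.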

[19] = molecular target: Nuclear receptor subfamily 1 group I member 3 (Homo sapiens) (UniProt Q14994); assay: qHTS assay to identify small molecule agonists of the constitutive androstane receptor (CAR) signaling pathway (AID 1224839);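 further: HepG2 cells stably carrying human CAR and a CYP2B6 luciferase reporter; nearly all actives have a fitted effect of over 15% in size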
Summary of the method: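 HepG2 cells stably expressing hCAR and a CYP2B6-2.2kb luciferase reporter were treated with compounds at 15 concentrations plus 0.75 uM PK11195 (final) for 24 h at 37 C; luminescence was read after ONE-Glo addition.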

[20] = qHTS assay to identify small molecule agonists of the estrogen related receptor (ERR) signaling pathway from Tox21 library (AID 1224849; calls by dose curve; further: nearly all actives have a fitted effect of over 15% in size); settings: ERR reporter cell line, ONE-Glo luciferase, 18 h; at 92.4 µM (top of the series) unless noted
Summary of the method: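 Luminescence readout (ONE-Glo, 30 min RT) after 18 h compound exposure at 37 C of NTP-supplied ERR reporter cells; cells were plated 6 h before compound addition by pin tool.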
On the % scale 0 is the no-effect control and ±100 the full control effect.

Chain of Nuclear receptor subfamily 1 group I member 3 (Homo sapiens) (Q14994 whole entry, looked up): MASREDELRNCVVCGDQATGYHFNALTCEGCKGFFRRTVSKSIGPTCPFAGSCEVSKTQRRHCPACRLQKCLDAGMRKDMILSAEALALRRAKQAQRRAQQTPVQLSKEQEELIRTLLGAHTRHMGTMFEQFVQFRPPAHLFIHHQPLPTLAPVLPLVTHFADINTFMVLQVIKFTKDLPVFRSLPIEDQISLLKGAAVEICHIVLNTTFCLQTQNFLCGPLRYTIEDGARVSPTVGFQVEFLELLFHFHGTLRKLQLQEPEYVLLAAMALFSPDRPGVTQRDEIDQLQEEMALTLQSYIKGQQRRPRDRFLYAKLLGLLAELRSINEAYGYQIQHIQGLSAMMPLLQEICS
Chain of Thyrotropin receptor (Homo sapiens) (P16473 whole entry, looked up): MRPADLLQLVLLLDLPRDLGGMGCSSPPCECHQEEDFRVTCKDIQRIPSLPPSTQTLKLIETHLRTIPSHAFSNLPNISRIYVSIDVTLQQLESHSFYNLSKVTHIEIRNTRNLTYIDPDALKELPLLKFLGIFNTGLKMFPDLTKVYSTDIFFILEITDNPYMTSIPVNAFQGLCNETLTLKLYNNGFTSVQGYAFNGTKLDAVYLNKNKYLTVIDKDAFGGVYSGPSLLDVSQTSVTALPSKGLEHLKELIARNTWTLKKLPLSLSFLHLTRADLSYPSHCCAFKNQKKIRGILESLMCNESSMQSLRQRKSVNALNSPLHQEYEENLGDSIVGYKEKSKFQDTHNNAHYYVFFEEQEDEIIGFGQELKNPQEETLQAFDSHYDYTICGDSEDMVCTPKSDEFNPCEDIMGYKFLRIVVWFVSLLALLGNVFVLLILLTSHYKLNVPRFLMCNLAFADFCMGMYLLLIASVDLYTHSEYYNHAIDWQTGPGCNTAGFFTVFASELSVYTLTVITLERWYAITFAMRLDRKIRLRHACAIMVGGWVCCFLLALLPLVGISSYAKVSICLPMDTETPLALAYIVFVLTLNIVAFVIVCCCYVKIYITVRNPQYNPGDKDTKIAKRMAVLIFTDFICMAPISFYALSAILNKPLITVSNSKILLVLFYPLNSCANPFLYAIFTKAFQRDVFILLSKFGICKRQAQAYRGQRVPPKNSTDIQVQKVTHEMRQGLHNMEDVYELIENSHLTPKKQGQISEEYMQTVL
Chain of Luciferin 4-monooxygenase (Photinus pyralis) (P08659 whole entry, looked up): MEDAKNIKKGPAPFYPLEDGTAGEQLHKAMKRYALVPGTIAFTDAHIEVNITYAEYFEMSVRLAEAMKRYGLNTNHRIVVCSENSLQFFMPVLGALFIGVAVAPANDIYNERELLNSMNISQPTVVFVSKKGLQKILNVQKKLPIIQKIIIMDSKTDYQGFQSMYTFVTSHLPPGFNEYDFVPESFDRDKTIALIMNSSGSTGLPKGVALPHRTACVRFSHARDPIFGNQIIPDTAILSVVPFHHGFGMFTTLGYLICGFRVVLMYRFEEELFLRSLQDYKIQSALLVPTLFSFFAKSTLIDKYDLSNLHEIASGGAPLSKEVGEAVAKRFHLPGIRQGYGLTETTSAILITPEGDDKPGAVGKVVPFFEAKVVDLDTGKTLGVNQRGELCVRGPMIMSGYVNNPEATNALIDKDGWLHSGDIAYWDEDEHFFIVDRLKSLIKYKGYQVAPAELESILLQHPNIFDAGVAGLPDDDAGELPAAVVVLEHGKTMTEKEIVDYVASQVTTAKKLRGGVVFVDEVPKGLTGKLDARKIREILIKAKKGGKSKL

CC(=O)CC(C)C
inactive: Potency [1] | Potency [2] | Potency [3] | Potency [4] | Potency [5] | Potency [6] | Potency [7] | outcome [8] | Potency [9] | Potency [10] | outcome [11] | outcome [12] | Potency [13] | Potency [14] | Potency [15] | Potency [16] | Potency [17] | Potency [18]

CN1CCN(c2cc3c(cc2F)c(=O)c(C(=O)O)cn3-c2ccc(F)cc2)CC1
inactive: Potency [1] | Potency [2] | Potency [3] | Potency [4] | Potency [5] | Potency [19] | Potency [7] | outcome [8] | Potency [10] | outcome [11] | outcome [12] | Potency [13] | Potency [14] | activity change, positive = activation [20] -10.8% [at 42.5 µM] | Potency [15] | Potency [16] | Potency [18]

c1cnc(N2CCN(Cc3ccc4c(c3)OCO4)CC2)nc1
inactive: Potency [1] | Potency [2] | Potency [3] | Potency [4] | Potency [5] | Potency [19] | Potency [6] | Potency [9] | Potency [10] | outcome [11] | Potency [13] | Potency [15] | Potency [16] | Potency [17] | Potency [18]

NS(=O)(=O)c1cc(C(=O)O)cc(N2CCCC2)c1Oc1ccccc1
inactive: Potency [1] | Potency [2] | Potency [3] | Potency [4] | Potency [5] | Potency [19] | Potency [7] | outcome [8] | Potency [10] | outcome [11] | Potency [13] | Potency [14] | activity change, positive = activation [20] 0.186% [at 42.5 µM] | Potency [15] | Potency [16] | Potency [17]

CN1C(=O)N(C)C(O)C1O (centres undefined)
inactive: Potency [1] | Potency [2] | Potency [3] | Potency [4] | Potency [5] | Potency [6] | Potency [7] | outcome [8] | Potency [9] | Potency [10] | outcome [11] | outcome [12] | Potency [13] | Potency [14] | Potency [15] | Potency [16] | Potency [17] | Potency [18]
